Source: PubChem BioAssay
IMPase cell inh: IMPase inhibition in cells. P97697. CHO-M1 cells, IP1 accumulation, HTRF TR-FRET ratio. inhibition (IP1 accumulation), % at 46.1 µM. 120,000 tested, under 10 active. AID 901; active means well fitted curve in the direction sought with a large enough effect in the signal ratio, not every such curve was filed as active; inconclusive means small, poorly fitted or top-dose-only effect, or a change in a side signal; inactive means no such curve, though single readings can be large or run the other way; the % refers to the signal ratio;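 further: cells stimulated with carbachol in lithium chloride buffer; higher means more IMPase inhibition seen as more IP1 and lower FRET ratio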
Target sequence (P97697 whole entry, looked up): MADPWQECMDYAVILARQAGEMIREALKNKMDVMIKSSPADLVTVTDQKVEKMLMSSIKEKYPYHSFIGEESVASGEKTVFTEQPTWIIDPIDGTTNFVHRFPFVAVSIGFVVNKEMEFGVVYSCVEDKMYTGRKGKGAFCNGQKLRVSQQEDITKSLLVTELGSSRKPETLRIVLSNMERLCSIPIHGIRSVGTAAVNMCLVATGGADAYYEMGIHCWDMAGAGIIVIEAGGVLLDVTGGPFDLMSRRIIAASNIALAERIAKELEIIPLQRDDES
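Seeded CHO-M1 cells were dosed with compound at up to 46 uM, stimulated with carbachol for 30 min, then lysed in IP-One detection reagents. Higher IP1 lowers the TR-FRET signal.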
PNC inhibitor: perinucleolar compartment assembly inhibition; PC3M PTB-GFP, PNC prevalence imaging, 16 h; stronger effect = lower value; activity change (PNC), negative = inhibition, % at 10 µM; 140,000 tested, 3.1% active; AID 2417;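 active means readout at or below -70, meaning at least 70% loss of cells showing the perinucleolar compartment, a nuclear body marking cancer cells; inconclusive means readout between -30 and a set limit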
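Read-out is percentage of cells bearing a perinucleolar compartment, from automated 20x imaging of fixed, Hoechst-stained PC3M PTB-GFP cells. Cells were seeded 4 h, then exposed 16 h to compound (23 nl of library stock) in duplicate plates.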
IMPase Li inh: cell-permeable IMPase inhibitors with lithium potentiation. CHO-M1 cells, IP1 TR-FRET (IP-One), carbachol + lithium. Potency, µM (highest dose often 59.4 µM), hits mostly inhibitors. 210,000 tested, 0.35% active. AID 1457; active means well fitted curve in the direction sought with a large enough effect; inconclusive means small, poorly fitted or top-dose-only effect, or another doubt; inactive means no such curve, though single readings can be large; an effect the other way counts as inactive or inconclusive;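 further: IP1 builds up when IMPase is blocked and the TR-FRET signal falls; nearly all actives have a fitted effect of over 50% in size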
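CHO cells stably expressing M1 receptor (2000/well, cultured 16–30 h) treated 30 min at 37C with compound plus low lithium. Cytosolic IP1 by TR-FRET (665/620 ratio and 620 channel) after 10 min lysis; AC50 by Hill fit.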
ALDH1A1 inh: ALDH1A1 (human) enzyme inhibition; P00352; AID 1030; Purified ALDH1A1, NADH fluorescence, propionaldehyde substrate; 220,000 tested, 7.3% active; Potency, µM (highest dose often 75.3 µM), usual class: inhibitors
HPGD block: HPGD (human) dehydrogenase inhibition | AID 894 | Potency, µM, actives largely listed as inhibitors | purified HPGD, NADH fluorescence kinetic, PGE2 substrate | 150,000 tested, 4.3% active
Target sequence (P15428 whole entry, looked up): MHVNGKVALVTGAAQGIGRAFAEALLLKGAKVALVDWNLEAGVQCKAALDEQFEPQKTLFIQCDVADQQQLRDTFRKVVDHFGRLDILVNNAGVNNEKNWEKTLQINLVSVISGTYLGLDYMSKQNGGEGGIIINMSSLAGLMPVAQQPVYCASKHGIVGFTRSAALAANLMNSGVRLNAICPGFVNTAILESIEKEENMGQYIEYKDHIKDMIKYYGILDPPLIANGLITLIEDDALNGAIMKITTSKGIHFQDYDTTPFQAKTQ
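NADH formation kinetics: reaction with 30 uM PGE2 and 1 mM NAD+ (final), 20 nM enzyme, Tris-HCl pH 8 with Tween 20, after 15 min compound preincubation at room temperature. Fluorescence change, last versus first of five reads.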
12-hLO inh: inhibitors of human 12-lipoxygenase (ALOX12) | P18054 | purified 12-hLO, xylenol orange hydroperoxide absorbance | Potency, µM (series often up to 57.1 µM), actives largely listed as inhibitors | 150,000 tested, 0.12% active | AID 1452; active means well fitted curve in the direction sought with a large enough effect; inconclusive means small, poorly fitted or top-dose-only effect, or another doubt; inactive means no such curve, though single readings can be large; an effect the other way counts as inactive or inconclusive; further: nearly all actives have a fitted effect of over 55% in size
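Hydroperoxide output read as Fe(III)-xylenol orange absorbance, 573-to-405 nm ratio, after 30 min reaction with 40 uM arachidonic acid. Enzyme: 150 nM purified human 12hLO, 15 min compound preincubation; 25 mM Hepes pH 7.0, room temperature.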
Of the large screens only hits and unclear results are named; the others gave an inactive call. Rows were chosen to be rich in hits. Some 11% of all compounds tested hit in one or more screens of this group. Unless noted, the call rests on the fitted dose curve; in most records, active means well fitted inhibition curve with a large enough effect (not every such curve was filed as active); inconclusive means small, poorly fitted or top-dose-only effect, or another doubt; inactive means no such curve, though single readings can be large or run the other way.

COc1ccccc1OCCCOc1c(Cl)cc(C)cc1Cl	HPGD block 14µM (no result: IMPase cell inh)
Cc1[nH]c2ccccc2c1/C=N/NC(=O)C1CC1(c1ccccc1)c1ccccc1 (configuration not stated)	PNC inhibitor -110 (no result: IMPase cell inh)
CCCCCCCCCc1nc(N)n[nH]1	none
O=c1[nH]c2c(s1)C(c1ccccc1)C1C3CCC(C3)C1S2 (configuration not stated)	PNC inhibitor inconclusive, ALDH1A1 inh 20µM, HPGD block inconclusive
NNC(=O)c1cc2sccc2s1	ALDH1A1 inh 2.5µM (no result: IMPase cell inh, PNC inhibitor, IMPase Li inh, HPGD block, 12-hLO inh)
C/C=C/c1ccc(OCCOc2ccc(C=O)cc2)c(OC)c1	ALDH1A1 inh inconclusive, HPGD block 25µM (no result: IMPase cell inh)
CCOC(=O)N/N=C/c1ccc(OCCSc2ccc(Cl)cc2)c(OCC)c1	HPGD block 16µM (no result: IMPase cell inh)
Cc1ccc(CNC(=O)C2c3ccccc3C(=O)N3CCc4ccccc4C23)o1 (configuration not stated)	ALDH1A1 inh 25.1µM
O=C(Nc1ccccc1)N1CC2(CCN(C(=O)c3ccncc3)CC2)C1	none (no result: IMPase cell inh, PNC inhibitor)
C/C(=N/Nc1ncc(C(F)(F)F)cc1Cl)c1ccncc1	ALDH1A1 inh 40µM (no result: IMPase cell inh, PNC inhibitor, HPGD block, 12-hLO inh)
Cc1cccc(C#N)c1NC1=CC(=O)CC(C)(C)C1	ALDH1A1 inh 7.9µM
CCCNC(=O)COC(=O)c1ccc(Cl)c(S(=O)(=O)N2CCCC2)c1	ALDH1A1 inh 7.94µM
CCCCCCC1CC(CCc2nc(=S)[nH][nH]2)C(=O)O1 (configuration not stated)	PNC inhibitor inconclusive, ALDH1A1 inh inconclusive, HPGD block 15.8µM (no result: IMPase cell inh)
CCn1c(C)c(C(C)=O)c(N2CCN(c3ccc(OC)cc3)CC2)nc1=S	ALDH1A1 inh 25.1µM (no result: IMPase cell inh, PNC inhibitor, HPGD block, 12-hLO inh)
Cc1sc(NC(=O)C2CCCO2)c(C(N)=O)c1C (configuration not stated)	ALDH1A1 inh 11µM, HPGD block 28µM
C#C[C@]1(O)CC[C@@H]2[C@H]3CCc4cc(OC)ccc4[C@@H]3CC[C@@]21C	none (no result: PNC inhibitor)
COc1cc(C)ccc1OCCCn1c(-c2ccc(Cl)cc2)nc2ccccc2c1=O	none (no result: PNC inhibitor, IMPase Li inh, ALDH1A1 inh, HPGD block, 12-hLO inh)
C[C@H](C(=O)c1ccccc1)C(c1ccccc1)N1CCOCC1 (some centres not stated)	ALDH1A1 inh inconclusive (no result: IMPase cell inh, PNC inhibitor, 12-hLO inh)
Cc1noc(C)c1-c1nccc(-n2ccnc2)n1	none (no result: IMPase cell inh, PNC inhibitor)
CN1CCN(c2nc(-c3ccc4c(c3)OCO4)nc3ccccc23)CC1	ALDH1A1 inh inconclusive (no result: IMPase cell inh, PNC inhibitor, HPGD block, 12-hLO inh)
CCOc1ccc2nc(NC(=O)CSc3nnnn3C3CCCCC3)sc2c1	ALDH1A1 inh 8.9µM
COc1cccc(-c2oc3ccc(C)cc3c(=O)c2O)c1	none (no result: PNC inhibitor, IMPase Li inh, ALDH1A1 inh, HPGD block, 12-hLO inh)
Cc1c(C)[n+](=O)c(-c2ccco2)c(C)n1[O-]	ALDH1A1 inh 25µM
Cc1cccc(Cn2c(N3CCc4ccccc4C3)nc3c2c(=O)[nH]c(=O)n3C)c1	IMPase cell inh inconclusive
CCOc1nnc(C)c2c(C)n(-c3cccc(OC)c3)nc12	PNC inhibitor -106.0
CCOC(=O)c1sc(=S)n(-c2ccc3c(c2)OCO3)c1N	ALDH1A1 inh 10µM, HPGD block 7.9µM
CCOC(=O)N1CCN(C(=O)CCCn2c(=S)[nH]c3ccc(Br)cc3c2=O)CC1	none
Cc1ccc(NC(=O)COC(=O)/C=C/c2ccc(Br)o2)cc1S(=O)(=O)N(C)C	ALDH1A1 inh 20µM (no result: IMPase cell inh, PNC inhibitor, HPGD block, 12-hLO inh)
CC(C)NC(=O)c1ccc2c(=O)n(C3CCCC3)c(=S)[nH]c2c1	PNC inhibitor inconclusive, ALDH1A1 inh 0.447µM
COC(=O)c1ccc(CNC(=O)c2ccc(COc3ccccc3)cc2)cc1	PNC inhibitor -100.0 (no result: IMPase cell inh)
